Measured values published in PubChem BioAssay AID1035475 (Broad Institute, 2014).
Results with a measured potency or affinity are listed apart. Inconclusive results are not listed. Unmarked numbers belong to inactive results.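 How the source made its calls: active means fluorescent signal drops by 40% or more, counted as a hit; inconclusive means no clear call, values can overlap the other calls; inactive means the rest, including any activity in the opposite direction.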

Assay: inhibitors of fibronectin matrix deposition, dose response, AH1F cells, Alexa488-FN fluorescence, cherry-picks (AID 1035475);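 further: AH1F fibroblasts incorporating labeled fibronectin into their extracellular matrix; 0% = neutral control wells and -100% = wells without labeled fibronectin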
Details: AH1F fibroblasts, overnight; series mostly up to 35 µM; activity change, negative = inhibition: at the top concentration

SMILES | activity change, negative = inhibition
c1ccc2[nH]c(SCc3cn4cccnc4n3)nc2c1 | -10.3%
CC1CN(C(=O)c2cc3c(=O)n4ccccc4nc3n2C)CC(C)O1 (stereo not given) | -7.05%
COc1ncccc1C(=O)NC1CCCc2c1cnn2-c1ccc(C)c(C)c1 (stereo not given) | -16.2%
COC(=O)C[C@@H]1CC[C@@H]2[C@H](COc3ccc(NC(=O)Cc4cccs4)cc3C(=O)N2C)O1 | 7.52%
CN1c2ccc(-c3ccccc3)cc2[C@@H]2[C@@H](CCN2C(=O)CN2CCOCC2)[C@@H]1CO | 24.1% [at 30 µM]
COCC(=O)Nc1ccc2c(c1)C(=O)N(C)[C@@H]1CC[C@@H](CC(=O)NCc3ccccc3Cl)O[C@@H]1CO2 | 40%
Cc1ccc(S(=O)(=O)N2CC[C@@H]3[C@H](CO)Nc4ccc(-c5cccc(C(=O)N(C)C)c5)cc4[C@@H]32)cc1 | -8.78%
C[C@H](O)C#Cc1ccc2c(c1)O[C@@H](CN(C)C)[C@H](C)CN([C@@H](C)CO)S2(=O)=O | 32.9%
Cc1ccc(N(CC(=O)NCc2ccco2)S(=O)(=O)c2ccccc2)cc1 | 5.82%
CO[C@@H]1CN(C)C(=O)c2cc(NC(=O)Nc3cc(Cl)cc(Cl)c3)ccc2OC[C@@H](C)NC[C@@H]1C | 8.56%
CC(C)(C)[S@@](=O)N1Cc2cc(C(=O)NCc3ccccc3F)nc(-c3cccc(-c4ccncc4)c3)c2[C@H]1CCO | -7.62%
OC(CNC1CCCc2ccccc21)COc1c(Cl)cccc1Cl (stereo not given) | -2.1%
COC(=O)c1c(NC(=O)CN2CCN(c3ccccc3Cl)CC2)sc(C)c1C | -27.9%
CSc1ccccc1C(=O)C1CCCN(C(=O)CCc2cccnc2)C1 (stereo not given) | 0.764%
O=C(CC1Nc2ccccc2NC1=O)Nc1ccc2c(c1)OCO2 (stereo not given) | 5.64%
Cc1ccc(Nc2nnc(SCc3ccccc3)s2)cc1 | -41%
N#C[C@@H]1[C@@H](c2ccccc2C2=CCCCC2)[C@@H](CO)N1S(=O)(=O)c1ccccc1 | 35.2% [at 30 µM]
Cc1ccn2cc(-c3ccc(NC(=O)c4ccco4)cc3)nc2c1 | -28.4%

SMILES | activity change, negative = inhibition
Nc1c(C(=O)NCc2ccco2)nnn1Cc1ccccc1 | 1.31%
CCc1ccc(NC(=O)CSc2nnc(-c3ccco3)o2)cc1 | -11.6%
COc1cccc(CN2CCN(C(=O)c3ccc(-c4ccccc4)cc3)CC2)c1OC | -21.9%
C=CCC[C@H](Cc1ccc(F)cc1)C(=O)OC[C@H](Cc1c[nH]c2ccccc12)NC(=O)[C@@H](CC=C)CC(=O)N[C@@H](CO)Cc1ccccc1 | 19.2%
CN(C)C(=O)c1ccc(-c2ccc3c(c2)[C@H]2[C@H](CCN2C(=O)c2ccc(F)cc2)[C@@H](CO)N3C)cc1 | 21.9% [at 30 µM]
COC(=O)c1cn(CC(=O)NCc2ccco2)c2ccccc12 | 0.383%
COc1cccc(-c2ccc3c(c2)[C@H]2[C@H](CCN2S(=O)(=O)c2cccc(OC)c2)[C@@H](CO)N3)c1 | -7.81%
C[C@H](CO)N1C[C@H](C)[C@@H](CN(C)C(=O)Nc2cccc3ccccc23)Oc2c(NC(=O)Nc3ccc(C(F)(F)F)cc3)cccc2C1=O | 22.4%
COCC(=O)Nc1ccc2c(c1)C(=O)N(C)[C@H]1CC[C@H](CC(=O)NCc3ccccc3Cl)O[C@H]1CO2 | 12.8%
Cc1ccc([N+](=O)[O-])cc1NC(=O)CN(C(=O)c1ccccc1Cl)C1CCCCC1 | -14.8%
C[C@H](O)C#Cc1ccc2c(c1)O[C@@H](CN(C)C)[C@H](C)CN([C@H](C)CO)S2(=O)=O | 26.9%
N#C[C@H]1[C@@H](c2ccccc2C2=CCCCC2)[C@H](CO)N1S(=O)(=O)c1ccccc1 | 34.4% [at 30 µM]
C[C@@H]1CN([C@H](C)CO)C(=O)c2cc(NC(=O)C3CCCCC3)ccc2O[C@H]1CN(C)Cc1ccc(-c2ccccc2)cc1 | 6.62%
CCC(C)(C)NC(=O)C(OC(=O)c1ccco1)c1ccccc1OC (stereo not given) | 11.6%
Cc1oc2ccc(O)cc2c1C(=O)c1ccc(Br)cc1 | -1.76%
C[C@H](CO)N1C[C@H](C)[C@H](CN(C)C)Oc2cc(C#C[C@@H](C)O)ccc2S1(=O)=O | 27.1%
CCOC(=O)c1cnc(SCc2nc(N)nc(Nc3ccc(OC)cc3)n2)nc1N | -30.6%
